# Measurements taken from PMC7862700, “An all-to-all approach to the identification of sequence-specific readers for epigenetic DNA modifications on cytosine”.
# Tests used:
# Test in all cases: DAPPL (digital affinity profiling via proximity ligation, sequencing); 10 mM Tris-HCl pH 7.5, 50 mM NaCl, 1 mM DTT, 4% glycerol, room temperature, 30 min; GST-TFs on glutathione beads, 16-mer random dsDNA library, 0.1% formaldehyde crosslink after washing; high values mean tight binding
# [1] = biological target: T1, FEV (Homo sapiens, UniProt Q99581 1-238); conditions: protein: recombinant; tags: N-terminal GST; dsDNA, one strand shown
# T1 sequence: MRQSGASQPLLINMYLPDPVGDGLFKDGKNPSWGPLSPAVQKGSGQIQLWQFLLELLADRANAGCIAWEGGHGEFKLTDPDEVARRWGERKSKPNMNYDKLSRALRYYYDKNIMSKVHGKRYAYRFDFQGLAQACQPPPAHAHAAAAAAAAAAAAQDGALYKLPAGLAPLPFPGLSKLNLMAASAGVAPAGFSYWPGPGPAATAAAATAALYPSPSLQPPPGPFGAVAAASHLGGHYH
# Method in brief: (§1)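 GST fusions of human transcription factors were expressed in yeast and captured with glutathione beads. Once given DNA barcodes and pooled alongside a tag-only sample, they were incubated for 30 min at room temperature with 200 nmole of a random double-stranded 16-mer DNA library in Tris/NaCl/DTT/glycerol buffer, then washed, crosslinked (0.1% formaldehyde), proximity-ligated, PCR-amplified and sequenced on an Illumina NextSeq500. The binding signal of each hexamer is its read frequency for a factor divided by its frequency for the tag-only sample.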
# [2] = biological target: ETV5 (Homo sapiens, UniProt P41161 1-510); conditions: protein: recombinant; tags: N-terminal GST; dsDNA, one strand shown
# Chain of ETV5 (P41161 whole entry): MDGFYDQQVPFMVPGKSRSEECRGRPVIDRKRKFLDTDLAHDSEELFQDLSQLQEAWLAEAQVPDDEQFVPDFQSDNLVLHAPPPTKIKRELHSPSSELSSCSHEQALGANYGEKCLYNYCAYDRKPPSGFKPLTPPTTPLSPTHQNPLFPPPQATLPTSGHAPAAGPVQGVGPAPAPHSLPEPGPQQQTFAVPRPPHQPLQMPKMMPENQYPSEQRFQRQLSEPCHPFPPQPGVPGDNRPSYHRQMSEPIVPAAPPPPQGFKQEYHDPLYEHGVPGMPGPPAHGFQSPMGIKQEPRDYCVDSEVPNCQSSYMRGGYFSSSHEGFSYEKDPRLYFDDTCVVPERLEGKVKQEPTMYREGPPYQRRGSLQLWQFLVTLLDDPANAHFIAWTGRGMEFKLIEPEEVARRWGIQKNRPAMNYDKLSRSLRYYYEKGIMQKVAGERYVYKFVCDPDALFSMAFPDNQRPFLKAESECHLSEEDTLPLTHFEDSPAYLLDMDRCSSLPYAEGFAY
# Method in brief: as §1
# [3] = biological target: HSF1 (Homo sapiens, UniProt Q00613 1-529); conditions: protein: recombinant; tags: N-terminal GST; chain copies: 3; dsDNA, one strand shown
# Chain of HSF1 (Q00613 whole entry): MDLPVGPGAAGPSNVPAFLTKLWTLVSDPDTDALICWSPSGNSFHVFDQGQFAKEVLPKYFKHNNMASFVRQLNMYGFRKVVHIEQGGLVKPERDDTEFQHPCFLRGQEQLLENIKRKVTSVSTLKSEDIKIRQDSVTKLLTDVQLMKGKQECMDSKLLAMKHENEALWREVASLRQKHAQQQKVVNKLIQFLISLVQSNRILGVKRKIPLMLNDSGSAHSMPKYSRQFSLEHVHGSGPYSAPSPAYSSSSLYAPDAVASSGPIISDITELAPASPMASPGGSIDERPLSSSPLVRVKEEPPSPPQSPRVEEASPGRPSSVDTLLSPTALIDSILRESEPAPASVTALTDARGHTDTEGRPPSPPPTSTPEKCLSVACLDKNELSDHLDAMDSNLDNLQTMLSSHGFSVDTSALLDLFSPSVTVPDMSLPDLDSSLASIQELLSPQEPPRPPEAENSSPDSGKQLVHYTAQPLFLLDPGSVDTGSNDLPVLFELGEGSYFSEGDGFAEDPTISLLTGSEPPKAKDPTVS
# Method in brief: as §1
# [4] = biological target: T2, SPIC (Homo sapiens, UniProt Q8N5J4 1-248); conditions: protein: recombinant; tags: N-terminal GST; dsDNA, one strand shown
# T2 sequence: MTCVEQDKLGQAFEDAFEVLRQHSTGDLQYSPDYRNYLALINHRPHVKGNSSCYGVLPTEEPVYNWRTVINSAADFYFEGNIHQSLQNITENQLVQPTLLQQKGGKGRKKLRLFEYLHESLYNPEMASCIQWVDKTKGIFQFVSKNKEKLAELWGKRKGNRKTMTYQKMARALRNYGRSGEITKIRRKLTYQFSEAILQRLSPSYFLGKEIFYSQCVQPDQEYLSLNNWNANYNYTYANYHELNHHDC
# Method in brief: as §1
# [5] = biological target: ELF4 (Homo sapiens, UniProt Q99607 1-663); conditions: protein: recombinant; tags: N-terminal GST; dsDNA, one strand shown
# Chain of ELF4 (Q99607 whole entry): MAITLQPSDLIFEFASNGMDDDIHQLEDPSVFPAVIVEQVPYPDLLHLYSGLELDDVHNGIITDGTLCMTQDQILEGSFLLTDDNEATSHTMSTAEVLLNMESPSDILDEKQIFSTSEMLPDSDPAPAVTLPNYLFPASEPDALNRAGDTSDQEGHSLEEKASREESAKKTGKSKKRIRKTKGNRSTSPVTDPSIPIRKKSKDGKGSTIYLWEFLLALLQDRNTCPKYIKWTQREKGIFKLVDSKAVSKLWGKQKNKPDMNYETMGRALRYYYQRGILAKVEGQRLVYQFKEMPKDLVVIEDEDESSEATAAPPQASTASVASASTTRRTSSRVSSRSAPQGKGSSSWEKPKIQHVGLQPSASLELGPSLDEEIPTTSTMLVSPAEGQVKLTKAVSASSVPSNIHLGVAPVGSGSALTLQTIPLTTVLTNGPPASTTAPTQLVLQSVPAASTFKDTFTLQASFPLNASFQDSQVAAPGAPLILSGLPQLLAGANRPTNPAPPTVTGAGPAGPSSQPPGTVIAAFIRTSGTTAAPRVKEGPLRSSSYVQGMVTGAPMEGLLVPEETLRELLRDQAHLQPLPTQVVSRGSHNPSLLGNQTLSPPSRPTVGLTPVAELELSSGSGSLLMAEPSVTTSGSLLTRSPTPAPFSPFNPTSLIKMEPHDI
# Method in brief: as §1
# [6] = biological target: T3, ELK4 (Homo sapiens, UniProt P28324-2 1-405); conditions: protein: recombinant; tags: N-terminal GST; dsDNA, one strand shown
# T3 sequence: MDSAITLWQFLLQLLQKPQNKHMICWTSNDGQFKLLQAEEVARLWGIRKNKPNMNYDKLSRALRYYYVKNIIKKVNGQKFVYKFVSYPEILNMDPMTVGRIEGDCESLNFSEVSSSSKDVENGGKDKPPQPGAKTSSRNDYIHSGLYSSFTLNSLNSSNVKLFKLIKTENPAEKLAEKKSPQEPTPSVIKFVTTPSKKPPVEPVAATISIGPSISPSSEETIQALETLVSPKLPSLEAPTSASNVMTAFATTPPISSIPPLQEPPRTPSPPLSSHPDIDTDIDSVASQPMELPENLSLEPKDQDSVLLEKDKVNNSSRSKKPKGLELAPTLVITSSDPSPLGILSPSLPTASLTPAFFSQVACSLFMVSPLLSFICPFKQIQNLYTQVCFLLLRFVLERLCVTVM
# Method in brief: as §1
# [7] = biological target: T4, ETV2 (Homo sapiens, UniProt O00321 1-342); conditions: protein: recombinant; tags: N-terminal GST; dsDNA, one strand shown
# T4 sequence: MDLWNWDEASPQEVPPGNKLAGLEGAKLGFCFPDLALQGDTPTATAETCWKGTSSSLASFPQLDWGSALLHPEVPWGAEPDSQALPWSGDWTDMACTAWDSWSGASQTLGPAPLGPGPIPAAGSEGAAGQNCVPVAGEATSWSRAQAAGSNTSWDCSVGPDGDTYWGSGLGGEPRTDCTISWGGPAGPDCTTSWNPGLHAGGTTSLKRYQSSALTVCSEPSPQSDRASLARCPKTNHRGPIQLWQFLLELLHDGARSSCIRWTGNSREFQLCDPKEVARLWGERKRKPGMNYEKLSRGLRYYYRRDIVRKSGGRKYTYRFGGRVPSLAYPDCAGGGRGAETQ
# Method in brief: as §1
# [8] = biological target: T5, ELF3 (Homo sapiens, UniProt P78545 1-371); conditions: protein: recombinant; tags: N-terminal GST; dsDNA, one strand shown
# T5 sequence: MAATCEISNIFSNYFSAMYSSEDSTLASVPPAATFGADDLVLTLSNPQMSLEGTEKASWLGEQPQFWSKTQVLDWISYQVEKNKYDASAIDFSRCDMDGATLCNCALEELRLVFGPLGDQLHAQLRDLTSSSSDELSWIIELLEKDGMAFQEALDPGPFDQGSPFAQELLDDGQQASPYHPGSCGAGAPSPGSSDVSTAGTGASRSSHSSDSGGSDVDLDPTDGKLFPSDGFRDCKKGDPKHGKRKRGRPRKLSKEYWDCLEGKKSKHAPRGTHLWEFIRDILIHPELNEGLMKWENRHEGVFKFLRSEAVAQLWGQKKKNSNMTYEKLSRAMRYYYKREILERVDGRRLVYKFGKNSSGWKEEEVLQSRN
# Method in brief: as §1
# [9] = biological target: CRX (Homo sapiens, UniProt O43186 1-299); conditions: protein: recombinant; tags: N-terminal GST; dsDNA, one strand shown
# Chain of CRX (O43186 whole entry): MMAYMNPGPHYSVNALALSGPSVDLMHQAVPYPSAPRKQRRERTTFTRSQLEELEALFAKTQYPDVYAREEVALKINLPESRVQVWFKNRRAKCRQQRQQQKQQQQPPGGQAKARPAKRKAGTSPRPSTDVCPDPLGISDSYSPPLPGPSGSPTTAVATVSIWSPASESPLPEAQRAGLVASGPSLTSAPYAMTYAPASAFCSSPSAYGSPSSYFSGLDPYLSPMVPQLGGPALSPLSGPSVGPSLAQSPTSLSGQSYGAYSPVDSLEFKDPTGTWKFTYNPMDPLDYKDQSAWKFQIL
# Method in brief: as §1
# [10] = biological target: ETV1 (Homo sapiens, UniProt P50549 1-477); conditions: protein: recombinant; tags: N-terminal GST; dsDNA, one strand shown
# Chain of ETV1 (P50549 whole entry): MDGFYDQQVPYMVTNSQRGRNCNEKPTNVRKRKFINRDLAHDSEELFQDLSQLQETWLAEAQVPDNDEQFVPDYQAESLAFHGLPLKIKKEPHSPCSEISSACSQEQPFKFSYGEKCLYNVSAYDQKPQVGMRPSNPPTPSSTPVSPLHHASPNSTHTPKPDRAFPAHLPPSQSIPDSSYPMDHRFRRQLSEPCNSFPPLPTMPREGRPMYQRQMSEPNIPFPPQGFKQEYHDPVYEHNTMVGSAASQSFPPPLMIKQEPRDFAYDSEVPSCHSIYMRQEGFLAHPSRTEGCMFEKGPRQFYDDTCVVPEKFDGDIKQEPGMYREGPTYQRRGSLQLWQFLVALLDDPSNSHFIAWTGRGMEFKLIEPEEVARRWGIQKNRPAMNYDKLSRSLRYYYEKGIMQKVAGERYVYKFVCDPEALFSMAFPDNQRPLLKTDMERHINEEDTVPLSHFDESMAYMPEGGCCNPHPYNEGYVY
# Method in brief: as §1
# [11] = biological target: T6, ERF (Homo sapiens, UniProt P50548 1-548); conditions: protein: recombinant; tags: N-terminal GST; dsDNA, one strand shown
# T6 sequence: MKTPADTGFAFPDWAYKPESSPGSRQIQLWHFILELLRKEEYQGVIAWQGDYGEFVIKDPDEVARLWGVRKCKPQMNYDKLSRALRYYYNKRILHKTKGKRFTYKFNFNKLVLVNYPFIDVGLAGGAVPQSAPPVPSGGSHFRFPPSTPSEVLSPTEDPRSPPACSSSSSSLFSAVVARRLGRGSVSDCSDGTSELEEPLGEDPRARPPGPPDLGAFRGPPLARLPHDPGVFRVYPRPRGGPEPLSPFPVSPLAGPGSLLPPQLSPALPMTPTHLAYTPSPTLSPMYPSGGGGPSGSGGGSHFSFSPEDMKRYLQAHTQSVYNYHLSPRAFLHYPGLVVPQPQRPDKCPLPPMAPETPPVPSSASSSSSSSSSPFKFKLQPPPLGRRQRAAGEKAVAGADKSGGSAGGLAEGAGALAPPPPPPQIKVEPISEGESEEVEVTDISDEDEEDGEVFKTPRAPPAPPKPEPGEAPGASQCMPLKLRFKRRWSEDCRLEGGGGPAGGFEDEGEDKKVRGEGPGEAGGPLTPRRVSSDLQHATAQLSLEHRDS
# Method in brief: as §1
# [12] = biological target: T7, ETV3L (Homo sapiens, UniProt Q6ZN32 1-361); conditions: protein: recombinant; tags: N-terminal GST; dsDNA, one strand shown
# T7 sequence: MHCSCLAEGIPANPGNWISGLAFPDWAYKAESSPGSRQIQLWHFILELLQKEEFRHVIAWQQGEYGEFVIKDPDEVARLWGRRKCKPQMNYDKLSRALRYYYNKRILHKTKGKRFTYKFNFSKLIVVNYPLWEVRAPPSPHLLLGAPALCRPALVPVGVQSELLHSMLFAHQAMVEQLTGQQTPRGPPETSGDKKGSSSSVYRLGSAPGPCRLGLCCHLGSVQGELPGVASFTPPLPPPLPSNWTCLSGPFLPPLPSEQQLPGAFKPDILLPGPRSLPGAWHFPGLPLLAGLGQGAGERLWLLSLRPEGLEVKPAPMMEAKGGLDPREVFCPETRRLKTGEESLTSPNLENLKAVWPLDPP
# Method in brief: as §1
# [13] = biological target: T8, ETS2 (Homo sapiens, UniProt P15036 1-469); conditions: protein: recombinant; tags: N-terminal GST; dsDNA, one strand shown
# T8 sequence: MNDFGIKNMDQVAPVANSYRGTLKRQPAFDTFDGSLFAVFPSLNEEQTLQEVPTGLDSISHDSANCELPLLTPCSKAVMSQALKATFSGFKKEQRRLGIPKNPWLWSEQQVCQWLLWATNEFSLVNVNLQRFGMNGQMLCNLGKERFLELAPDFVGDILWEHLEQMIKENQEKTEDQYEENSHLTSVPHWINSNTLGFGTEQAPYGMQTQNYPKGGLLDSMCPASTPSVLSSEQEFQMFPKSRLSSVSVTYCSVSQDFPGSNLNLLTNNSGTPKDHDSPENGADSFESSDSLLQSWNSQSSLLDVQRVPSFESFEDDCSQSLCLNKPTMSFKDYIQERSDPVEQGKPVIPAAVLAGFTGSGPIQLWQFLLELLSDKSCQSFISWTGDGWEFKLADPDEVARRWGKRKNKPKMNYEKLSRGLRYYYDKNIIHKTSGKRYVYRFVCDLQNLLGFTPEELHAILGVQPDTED
# Method in brief: as §1
# [14] = biological target: T9, SPDEF (Homo sapiens, UniProt O95238 1-335); conditions: protein: recombinant; tags: N-terminal GST; dsDNA, one strand shown
# T9 sequence: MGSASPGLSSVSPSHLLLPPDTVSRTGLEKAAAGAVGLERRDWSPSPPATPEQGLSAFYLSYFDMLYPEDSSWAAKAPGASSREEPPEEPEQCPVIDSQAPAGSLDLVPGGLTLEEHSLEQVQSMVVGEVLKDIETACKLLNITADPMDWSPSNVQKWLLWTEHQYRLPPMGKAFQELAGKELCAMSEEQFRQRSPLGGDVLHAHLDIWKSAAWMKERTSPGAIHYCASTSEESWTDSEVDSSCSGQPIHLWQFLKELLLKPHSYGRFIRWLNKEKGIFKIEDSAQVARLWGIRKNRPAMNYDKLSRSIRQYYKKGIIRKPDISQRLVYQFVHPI
# Method in brief: as §1
# [15] = biological target: T10, ETV7 (Homo sapiens, UniProt Q9Y603 1-341); conditions: protein: recombinant; tags: N-terminal GST; dsDNA, one strand shown
# T10 sequence: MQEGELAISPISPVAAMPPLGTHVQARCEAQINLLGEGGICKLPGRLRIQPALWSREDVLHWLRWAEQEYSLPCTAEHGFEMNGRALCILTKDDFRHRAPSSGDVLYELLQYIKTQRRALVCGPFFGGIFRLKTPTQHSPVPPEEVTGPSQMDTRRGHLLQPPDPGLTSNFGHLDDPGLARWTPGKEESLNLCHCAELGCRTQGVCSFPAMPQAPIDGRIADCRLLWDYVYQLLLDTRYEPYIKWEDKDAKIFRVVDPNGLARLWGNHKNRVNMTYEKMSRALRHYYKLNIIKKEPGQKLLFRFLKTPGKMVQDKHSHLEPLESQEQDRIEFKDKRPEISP
# Method in brief: as §1
# [16] = biological target: T11, ELF5 (Homo sapiens, UniProt Q9UKW6-2 1-255); conditions: protein: recombinant; tags: N-terminal GST; dsDNA, one strand shown
# T11 sequence: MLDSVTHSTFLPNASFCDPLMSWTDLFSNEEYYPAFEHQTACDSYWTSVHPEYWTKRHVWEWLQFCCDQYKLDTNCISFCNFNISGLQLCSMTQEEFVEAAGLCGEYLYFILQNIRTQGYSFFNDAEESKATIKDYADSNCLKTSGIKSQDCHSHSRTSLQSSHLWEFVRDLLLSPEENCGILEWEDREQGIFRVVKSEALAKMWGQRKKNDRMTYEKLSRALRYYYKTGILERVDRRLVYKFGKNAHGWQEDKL
# Method in brief: as §1
# [17] = biological target: T12, ETV3 (Homo sapiens, UniProt P41162-2 1-143); conditions: protein: recombinant; tags: N-terminal GST; dsDNA, one strand shown
# T12 sequence: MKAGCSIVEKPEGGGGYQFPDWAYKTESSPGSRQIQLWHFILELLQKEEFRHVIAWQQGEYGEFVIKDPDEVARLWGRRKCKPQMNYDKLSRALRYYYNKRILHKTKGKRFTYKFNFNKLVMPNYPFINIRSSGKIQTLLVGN
# Method in brief: as §1
# [18] = biological target: ETV6 (Homo sapiens, UniProt P41212 1-452); conditions: protein: recombinant; tags: N-terminal GST; dsDNA, one strand shown
# Chain of ETV6 (P41212 whole entry): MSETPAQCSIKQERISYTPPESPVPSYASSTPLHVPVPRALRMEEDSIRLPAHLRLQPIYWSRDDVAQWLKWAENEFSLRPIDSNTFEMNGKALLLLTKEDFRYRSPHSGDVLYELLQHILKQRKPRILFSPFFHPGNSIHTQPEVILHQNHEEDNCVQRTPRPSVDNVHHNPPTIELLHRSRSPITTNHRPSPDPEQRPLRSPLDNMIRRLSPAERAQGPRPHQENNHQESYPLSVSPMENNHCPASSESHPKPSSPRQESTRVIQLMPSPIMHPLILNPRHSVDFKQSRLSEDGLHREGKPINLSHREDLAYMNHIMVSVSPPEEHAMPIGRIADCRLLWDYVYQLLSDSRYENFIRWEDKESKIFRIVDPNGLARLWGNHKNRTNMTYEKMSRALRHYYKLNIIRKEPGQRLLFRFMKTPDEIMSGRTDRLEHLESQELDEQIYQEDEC
# Method in brief: as §1
sequence,measurement,setting,value
GAACTA,binding signal,[1],"1.25 fold enrichment (6-mer frequency, TF over GST control)"
same,binding signal,[2],"1.33 fold enrichment (6-mer frequency, TF over GST control)"
same,binding signal,[3],"1.32 fold enrichment (6-mer frequency, TF over GST control)"
same,binding signal,[4],"1.48 fold enrichment (6-mer frequency, TF over GST control)"
same,binding signal,[5],"1.21 fold enrichment (6-mer frequency, TF over GST control)"
same,binding signal,[6],"1.25 fold enrichment (6-mer frequency, TF over GST control)"
same,binding signal,[7],"1.31 fold enrichment (6-mer frequency, TF over GST control)"
same,binding signal,[8],"1.23 fold enrichment (6-mer frequency, TF over GST control)"
same,binding signal,[9],"1.13 fold enrichment (6-mer frequency, TF over GST control)"
same,binding signal,[10],"1.37 fold enrichment (6-mer frequency, TF over GST control)"
same,binding signal,[11],"1.25 fold enrichment (6-mer frequency, TF over GST control)"
same,binding signal,[12],"1.27 fold enrichment (6-mer frequency, TF over GST control)"
same,binding signal,[13],"1.33 fold enrichment (6-mer frequency, TF over GST control)"
same,binding signal,[14],"1.31 fold enrichment (6-mer frequency, TF over GST control)"
same,binding signal,[15],"1.3 fold enrichment (6-mer frequency, TF over GST control)"
same,binding signal,[16],"1.36 fold enrichment (6-mer frequency, TF over GST control)"
same,binding signal,[17],"1.34 fold enrichment (6-mer frequency, TF over GST control)"
same,binding signal,[18],"1.36 fold enrichment (6-mer frequency, TF over GST control)"
